Records with an inconclusive call do not appear. Entries that show only a call come without a potency. Active and inactive are the calls of the source. Calls come from the whole dose curve; as a rule, active = well fitted cell-killing curve with a large enough effect in the repeat runs; inconclusive = weak or mixed curves, or effect the other way; inactive = no such curve, though single readings can be large or run the other way.
Potency is the fitted concentration of half-maximal effect.

This experiment in a line: qHTS assay to identify small molecule antagonists of the thyroid receptor (TR) signaling pathway - cell viability counter screen (AID 743064). Note: nearly all actives have a fitted effect of over 50% in size. The settings on record: GH3.TRE-Luc viability, CellTiter-Fluor, 24 h; series mostly up to 70.3 µM. The text has this:
National Center for Advancing Translational Sciences [NCATS]
NIH Chemical Genomics Center [NCGC]
U.S. Environmental Protection Agency [EPA]
National Institutes of Environmental Health Sciences [NIEHS]
National Toxicology Program [NTP]
U.S. Food and Drug Administration [FDA]
Thyroid receptor (TR), a nuclear hormone receptor, plays an important role in development, proliferation, differentiation, metabolism, brain function, and cardiovascular system. […] To profile the Tox21 10K compound library in TR signaling, a cell-based GH3-TRE-Luc assay (GH3.TRE-Luc cell line, developed by the laboratory of Dr. Albertinka J. Murk, Wageningen University) was used to measure the inhibition of TR. GH3 (rat pituitary tumor) cells stably expressing a TR activity sensor consisting of two TR response elements and a luciferase reporter gene. The cytotoxicity of the Tox21 compound library against the GH3.TRE-Luc cell line was tested in parallel by measuring the cell viability using CellTiter-Fluor assay (Promega, Madison, WI) in the same wells.
Tox21 Assay Protocol Summary:
GH3.TRE-Luc cells were dispensed at 1500 cells/4 uL/well into 1536-well white solid bottom plates using a Multidrop Combi dispenser (Thermo Fisher Scientific Inc., Waltham, MA). After the assay plates were incubated at 37 C for 4 hours, 23 nL of library compound or DMSO controls was transferred to the assay plates by a pintool station (Kalypsys, San Diego, CA), followed by addition of 1 ul of T3 (1 nM, final concentration in the wells) to stimulate TR transactivation. The assay plates were incubated at 37 C for 23.5 h, and then 1 uL of CellTiter-Fluor reagent (Promega, Madision, WI) of measuring cytotoxicity was added to each well using a Bioraptr Flying Reagent Dispenser (FRD) workstation (Beckman Coulter, Indianapolis, IN, USA). The plates were incubated at 37C and 5% CO2 for additional 30 min, and fluorescence intensity was measured by a ViewLux plate reader (PerkinElmer, Shelton, CT).
Regarding `O=c1cc(-c2ccccc2)oc2ccc3ccccc3c12`, the Potency entry was “inactive”.
For the molecule `COC(=O)CCS`, the Potency entry was “inactive”.
Then `CC(CCC(=O)O)C(=O)O` (stereo not given), with “inactive”; and `C=C(C)[C@@H]1CCC2=CCC[C@@H](C)[C@]2(C)C1`, with “inactive”; and `c1ccc(C[n+]2cccc3ccccc32)cc1`, with “inactive”.
Then `O=C(Cn1ccnc1[N+](=O)[O-])NCCO`, with “inactive”; and `Cc1cscn1`, with “inactive”.
Then `O=C(O)C[C@H](NC(=O)OCc1ccccc1)C(=O)O`, with “inactive”; and `O=C(O)CCCCCCCCCCCBr`, with “inactive”.
For `C=C1c2cccc(O)c2C(O)=C2C(=O)[C@]3(O)C(O)=C(C(N)=O)C(=O)[C@@H](N(C)C)[C@@H]3[C@@H](O)[C@H]12`, the Potency result was “inactive”.
Then `CCn1cc(C(=O)O)c(=O)c2cc(F)c(N3CCNCC3)cc21`, with “inactive”; and `CC(C)(C)C(=O)C(=O)O`, with “inactive”.
Then `CC1=C(Br)C(=O)C(Br)=C/C1=C(/c1ccccc1S(=O)(=O)O)c1cc(Br)c(O)c(Br)c1C`, with 46.6 µM (active); and `O=C(CCc1ccc(O)cc1)c1c(O)cc(O)cc1O`, with 55.7 µM (active); and `CN1CCCC(n2nc(Cc3ccc(Cl)cc3)c3ccccc3c2=O)CC1` (stereo not given), with 21.1 µM (active).
Then `CC(=O)[C@H]1[C@H](C#N)C[C@H]2[C@@H]3CC=C4C[C@@H](O)CC[C@]4(C)[C@H]3CC[C@@]21C`, with “inactive”.
`CC1=C(CC=O)C(C)(C)CCC1`: the Potency result is “inactive”.
Then `CCC1CO1` (stereo not given), with “inactive”.
As for `Nc1cccc2c1CN(C1CCC(=O)NC1=O)C2=O` (stereo not given), the Potency entry was “inactive”.
Then `O=C=Nc1cccc(C(F)(F)F)c1`, with 60.7 µM (active); and `CCOC(C)=O`, with “inactive”.
Then `CCCCCCCCN`, with “inactive”; and `NNC(=O)CP(=O)(c1ccccc1)c1ccccc1`, with “inactive”.
Under `C[C@@]12CCC[C@H]1[C@@H]1CC[C@H]3C[C@@H](O)CC[C@]3(C)[C@H]1CC2` stands “inactive”.
Take `CCOC(=O)c1ccccc1C(=C1C=C(Br)C(=O)C(Br)=C1)c1cc(Br)c(O)c(Br)c1`: the Potency is 45.7 µM (active).
Consider `CCOC(=O)C1=C(C)NC(C)=C(C(=O)OC)C1c1cccc(Cl)c1Cl` (stereo not given), for which the Potency was 18.8 µM (active).
In the case of `CCCCCCCCOc1ccc(C(=O)O)cc1`, the Potency entry was “inactive”.
Then `C[C@@H](CN(C)C)CN1c2ccccc2Sc2ccccc21`, with 4.03 µM (active).
Under `O=C(/C=C/c1ccc(O)c(O)c1)O[C@@H]1C[C@@](OC(=O)/C=C/c2ccc(O)c(O)c2)(C(=O)O)C[C@@H](O)[C@@H]1O` stands “inactive”.
Then `CCOc1ccccc1O[C@H](c1ccccc1)[C@H]1CNCCO1`, with 16.8 µM (active).
As for `O=C1Cc2ccccc2N1c1c(Cl)cccc1Cl`, the Potency result is “inactive”.
Then `C/C=C/C=C/C=O`, with “inactive”.
Under `O=c1cc(-c2ccccc2)oc2cc(O)cc(O)c12` stands 54.5 µM (active); under `CC(=O)Nc1ccc(C)cc1C`, “inactive”; under `CCCCCC[C@@H](O)C/C=C\CCCCCCCC(=O)O`, “inactive”.
Then `COc1ccccc1NC(=O)c1cc2ccccc2cc1O`, with “inactive”.
Regarding `CCCCC(CC)COP(=O)(O)O` (stereo not given), the Potency entry is “inactive”.
With `O[C@@H]1CO[C@H]2[C@@H]1OC[C@@H]2O`, the Potency entry is “inactive”.
Then `CN(C)CCC=C1c2ccccc2C=Cc2ccccc21`, with 15 µM (active); and `CC1(C)O[C@@H]2C[C@H]3[C@@H]4C[C@H](F)C5=CC(=O)C=C[C@]5(C)[C@H]4[C@@H](O)C[C@]3(C)[C@]2(C(=O)CO)O1`, with “inactive”.

The values are drawn from PubChem BioAssay (Tox21).
